# Laboratory results: PubChem BioAssay (NCI)
# The panel holds about 79,000 compounds, 15% with a hit somewhere; the sample as a whole holds those more often. Values without a mark were called inactive. The source made the active and inactive calls. Rule as the data show it: active = growth inhibition above about 70%; inactive = the rest.
# Columns and labels:
# [1] = NCI Yeast Anticancer Drug Screen. Data for the wt1 strain (AID 149);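 also: 0% = growth of vehicle-treated wt1 cultures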; settings: S. cerevisiae wt1 strain (SPY 50644) growth inhibition, active compounds read high
# Summary of the method: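 wt1 strain grown with compound or vehicle; inhibition taken from the growth difference.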
# [2] = NCI Yeast Anticancer Drug Screen. Data for the rad50EPP+ strain (AID 151);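 also: 0% = growth of vehicle-treated control cultures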; settings: S. cerevisiae rad50 mutant strain, active compounds read high
# Summary of the method: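 Strain rad50EPP+; compound exposure; % growth inhibition vs vehicle.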
# [3] = NCI Yeast Anticancer Drug Screen. Data for the mgt1 strain (AID 153); settings: S. cerevisiae mgt1 mutant growth inhibition, active compounds read high
# Summary of the method: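 Read-out: yeast growth inhibition vs vehicle control. Strain mgt1, drawn from a panel altered in DNA damage repair or cell cycle control.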
# [4] = NCI Yeast Anticancer Drug Screen. Data for the rad50 strain (AID 155);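 also: 0% = growth of vehicle-only cultures of the same strain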; settings: S. cerevisiae rad50 strain growth inhibition, active compounds read high
# Summary of the method: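 DNA repair mutant yeast, compound exposure, growth read-out; inhibition is taken relative to vehicle.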
# [5] = NCI Yeast Anticancer Drug Screen. Data for the mec2-1 strain (AID 157); settings: S. cerevisiae mec2-1 strain, active compounds read high
# Summary of the method: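 Cells of the genetically defined mec2-1 yeast strain are incubated with test compound. Inhibition of growth is calculated against vehicle-treated controls.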
# [6] = NCI Yeast Anticancer Drug Screen. Data for the rad14 strain (AID 159);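 also: 0% = growth of vehicle-treated control cultures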; settings: S. cerevisiae rad14 strain growth inhibition, active compounds read high
# Summary of the method: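 DNA repair-defective yeast, compound-exposed; % growth inhibition derived by comparison with vehicle-treated controls.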
# [7] = NCI Yeast Anticancer Drug Screen. Data for the sgs1 mgt1 strain (AID 161);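 also: 0% = growth of cultures given vehicle only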; settings: S. cerevisiae sgs1 mgt1 strain, active compounds read high
# Summary of the method: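 Inhibition of yeast growth, normalised to vehicle-treated controls, is reported for a strain bearing genetic alterations in DNA damage repair.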
# [8] = NCI Yeast Anticancer Drug Screen. Data for the CLN2oe strain (AID 163);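 also: 0% = growth of vehicle-only control cultures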; settings: S. cerevisiae CLN2oe strain, active compounds read high
# Summary of the method: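 Strain altered in cell-cycle control, incubated with compound; growth compared to solvent-treated controls.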
# [9] = NCI Yeast Anticancer Drug Screen. Data for the cln2 rad14 strain (AID 165);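 also: 0% = growth equal to vehicle treated cultures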; settings: S. cerevisiae cln2 rad14 strain, active compounds read high
# Summary of the method: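 The screen exposed genetically defined yeast (cln2 rad14) to test compounds and scored growth inhibition relative to vehicle-treated controls.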
# [10] = NCI Yeast Anticancer Drug Screen. Data for the bub3 strain (AID 167); settings: S. cerevisiae bub3 mutant strain, active compounds read high
# Summary of the method: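 In this screen, a yeast mutant lacking normal mitotic checkpoint function is challenged with compound. Relative growth versus vehicle gives the inhibition value.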
# [11] = NCI Yeast Anticancer Drug Screen. Data for the wt2 strain (AID 169);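 also: 0% = growth of vehicle-treated yeast cultures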; settings: S. cerevisiae wt2 strain growth inhibition, active compounds read high
# Summary of the method: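 Steps: yeast strain treated with compound; growth recorded; inhibition calculated relative to cultures given vehicle alone.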
# [12] = NCI Yeast Anticancer Drug Screen. Data for the mlh1 strain (AID 171);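 also: 0% = growth of vehicle-treated control cultures of the same strain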; settings: S. cerevisiae mlh1 strain growth inhibition, active compounds read high
# Summary of the method: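 Yeast screen: mutant strain plus compound, growth scored against vehicle control wells.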
# [13] = NCI Yeast Anticancer Drug Screen. Data for the sgs1 strain (AID 173);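 also: 0% = growth of vehicle-only control cultures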; settings: S. cerevisiae sgs1 mutant, active compounds read high
# Summary of the method: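 Inhibition of yeast growth served as the measure. The mutant strain was treated with each compound, and growth was normalised to cultures receiving vehicle alone.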
# [14] = NCI Yeast Anticancer Drug Screen. Data for the mlh1 rad18 strain (AID 175); settings: S. cerevisiae mlh1 rad18 strain growth inhibition, active compounds read high
# Summary of the method: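 Compound-treated yeast growth, normalised to vehicle controls. Strain bears defined DNA repair mutations.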
# [15] = NCI Yeast Anticancer Drug Screen. Data for the rad18 strain (AID 177); settings: S. cerevisiae rad18 mutant growth inhibition, active compounds read high
# Summary of the method: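 Inhibition values reflect reduced yeast growth compared with vehicle-treated controls, using a strain engineered with a DNA damage repair defect.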
# [16] = at 5.0 µM (retest, dose inferred, filed as 0.5)
# [17] = at 50.0 µM (retest, dose inferred, filed as 5.0)
structure (smiles),measurement,setting,value
C[Si](C)(C)Cc1ccccc1C(=O)O,growth inhibition,[1]; at 1.2 µM,1%
same,growth inhibition,[1]; at 3.7 µM,1%
same,growth inhibition,[1]; at 11.0 µM,4%
same,growth inhibition,[1]; at 33.0 µM,38%
same,growth inhibition,[1]; at 100.0 µM,99% (active)
same,growth inhibition,[2]; at 1.2 µM,-2%
same,growth inhibition,[2]; at 3.7 µM,1%
same,growth inhibition,[2]; at 11.0 µM,0%
same,growth inhibition,[2]; at 33.0 µM,4%
same,growth inhibition,[2]; at 100.0 µM,3%
same,growth inhibition,[3]; at 1.2 µM,1%
same,growth inhibition,[3]; at 3.7 µM,6%
same,growth inhibition,[3]; at 11.0 µM,-2%
same,growth inhibition,[3]; at 33.0 µM,15%
same,growth inhibition,[3]; at 100.0 µM,99% (active)
same,growth inhibition,[4]; at 1.2 µM,4%
same,growth inhibition,[4]; at 3.7 µM,9%
same,growth inhibition,[4]; [16],2%
same,growth inhibition,[4]; at 11.0 µM,4%
same,growth inhibition,[4]; at 33.0 µM,56%
same,growth inhibition,[4]; [17],80% (active)
same,growth inhibition,[4]; at 50.0 µM,97.7% (active)
same,growth inhibition,[4]; at 100.0 µM,98% (active)
same,growth inhibition,[5]; at 1.2 µM,4%
same,growth inhibition,[5]; at 3.7 µM,4%
same,growth inhibition,[5]; [16],8%
same,growth inhibition,[5]; at 11.0 µM,8%
same,growth inhibition,[5]; at 33.0 µM,29%
same,growth inhibition,[5]; [17],86% (active)
same,growth inhibition,[5]; at 50.0 µM,97% (active)
same,growth inhibition,[5]; at 100.0 µM,98% (active)
same,growth inhibition,[6]; at 1.2 µM,1%
same,growth inhibition,[6]; at 3.7 µM,-4%
same,growth inhibition,[6]; at 11.0 µM,0%
same,growth inhibition,[6]; at 33.0 µM,32%
same,growth inhibition,[6]; at 100.0 µM,99% (active)
same,growth inhibition,[7]; [16],9%
same,growth inhibition,[7]; [17],38%
same,growth inhibition,[7]; at 50.0 µM,97.4% (active)
same,growth inhibition,[8]; at 1.2 µM,9%
same,growth inhibition,[8]; at 3.7 µM,12%
same,growth inhibition,[8]; at 11.0 µM,11%
same,growth inhibition,[8]; at 33.0 µM,20%
same,growth inhibition,[8]; at 100.0 µM,99% (active)
same,growth inhibition,[9]; [16],33%
same,growth inhibition,[9]; [17],86% (active)
same,growth inhibition,[9]; at 50.0 µM,98% (active)
same,growth inhibition,[10]; at 1.2 µM,6%
same,growth inhibition,[10]; at 3.7 µM,8%
same,growth inhibition,[10]; [16],5%
same,growth inhibition,[10]; at 11.0 µM,2%
same,growth inhibition,[10]; at 33.0 µM,6%
same,growth inhibition,[10]; [17],17%
same,growth inhibition,[10]; at 50.0 µM,97% (active)
same,growth inhibition,[10]; at 100.0 µM,97% (active)
same,growth inhibition,[11]; at 1.2 µM,-1%
same,growth inhibition,[11]; at 3.7 µM,-3%
same,growth inhibition,[11]; at 11.0 µM,-1%
same,growth inhibition,[11]; at 33.0 µM,52%
same,growth inhibition,[11]; at 100.0 µM,99% (active)
same,growth inhibition,[12]; at 1.2 µM,3%
same,growth inhibition,[12]; at 3.7 µM,12%
same,growth inhibition,[12]; at 11.0 µM,3%
same,growth inhibition,[12]; at 33.0 µM,42%
same,growth inhibition,[12]; at 100.0 µM,99% (active)
same,growth inhibition,[13]; at 1.2 µM,-1%
same,growth inhibition,[13]; at 3.7 µM,1%
same,growth inhibition,[13]; at 11.0 µM,5%
same,growth inhibition,[13]; at 33.0 µM,65%
same,growth inhibition,[13]; at 100.0 µM,99% (active)
same,growth inhibition,[14]; [16],-2%
same,growth inhibition,[14]; [17],83% (active)
same,growth inhibition,[14]; at 50.0 µM,98.2% (active)
same,growth inhibition,[15]; at 1.2 µM,2%
same,growth inhibition,[15]; at 3.7 µM,3%
same,growth inhibition,[15]; at 11.0 µM,1%
same,growth inhibition,[15]; at 33.0 µM,65%
same,growth inhibition,[15]; at 100.0 µM,97% (active)
CCCCCC(=O)C(C)(c1nc2n(c1O)/C(=N/C(=O)Nc1ccc(Cl)cc1)N=N2)c1nc2n(c1O)/C(=N/C(=O)Nc1ccc(Cl)cc1)N=N2,growth inhibition,[1]; at 1.2 µM,3%
same,growth inhibition,[1]; at 3.7 µM,-4%
same,growth inhibition,[1]; at 11.0 µM,-3%
same,growth inhibition,[1]; at 33.0 µM,1%
same,growth inhibition,[1]; at 100.0 µM,18%
same,growth inhibition,[2]; at 1.2 µM,8%
same,growth inhibition,[2]; at 3.7 µM,16%
same,growth inhibition,[2]; at 11.0 µM,32%
same,growth inhibition,[2]; at 33.0 µM,60%
same,growth inhibition,[2]; at 100.0 µM,79% (active)
same,growth inhibition,[3]; at 1.2 µM,2%
same,growth inhibition,[3]; at 3.7 µM,4%
same,growth inhibition,[3]; at 11.0 µM,-5%
same,growth inhibition,[3]; at 33.0 µM,9%
same,growth inhibition,[3]; at 100.0 µM,57%
same,growth inhibition,[4]; at 1.2 µM,6%
same,growth inhibition,[4]; at 3.7 µM,0%
same,growth inhibition,[4]; [16],-7%
same,growth inhibition,[4]; at 11.0 µM,6%
same,growth inhibition,[4]; at 33.0 µM,24%
same,growth inhibition,[4]; [17],14%
same,growth inhibition,[4]; at 50.0 µM,-11.6%
same,growth inhibition,[4]; at 100.0 µM,44%
same,growth inhibition,[5]; at 1.2 µM,-3%
same,growth inhibition,[5]; at 3.7 µM,-1%
same,growth inhibition,[5]; [16],20%
same,growth inhibition,[5]; at 11.0 µM,2%
same,growth inhibition,[5]; at 33.0 µM,8%
same,growth inhibition,[5]; [17],41%
same,growth inhibition,[5]; at 50.0 µM,-11.2%
same,growth inhibition,[5]; at 100.0 µM,30%
same,growth inhibition,[6]; at 1.2 µM,-1%
same,growth inhibition,[6]; at 3.7 µM,2%
same,growth inhibition,[6]; at 11.0 µM,-2%
same,growth inhibition,[6]; at 33.0 µM,4%
same,growth inhibition,[6]; at 100.0 µM,50%
same,growth inhibition,[7]; [16],12%
same,growth inhibition,[7]; [17],64%
same,growth inhibition,[7]; at 50.0 µM,-5.1%
same,growth inhibition,[8]; at 1.2 µM,-5%
same,growth inhibition,[8]; at 3.7 µM,-8%
same,growth inhibition,[8]; at 11.0 µM,-5%
same,growth inhibition,[8]; at 33.0 µM,2%
same,growth inhibition,[8]; at 100.0 µM,27%
same,growth inhibition,[9]; [16],-27%
same,growth inhibition,[9]; [17],3%
same,growth inhibition,[9]; at 50.0 µM,-23.3%
same,growth inhibition,[10]; at 1.2 µM,-6%
same,growth inhibition,[10]; at 3.7 µM,-9%
same,growth inhibition,[10]; [16],-42%
same,growth inhibition,[10]; at 11.0 µM,-8%
same,growth inhibition,[10]; at 33.0 µM,-1%
same,growth inhibition,[10]; [17],38%
same,growth inhibition,[10]; at 50.0 µM,98.2% (active)
same,growth inhibition,[10]; at 100.0 µM,20%
same,growth inhibition,[12]; at 1.2 µM,-4%
same,growth inhibition,[12]; at 3.7 µM,-1%
same,growth inhibition,[12]; at 11.0 µM,6%
same,growth inhibition,[12]; at 33.0 µM,22%
same,growth inhibition,[12]; at 100.0 µM,59%
same,growth inhibition,[13]; at 1.2 µM,2%
same,growth inhibition,[13]; at 3.7 µM,1%
same,growth inhibition,[13]; at 11.0 µM,6%
same,growth inhibition,[13]; at 33.0 µM,25%
same,growth inhibition,[13]; at 100.0 µM,54%
same,growth inhibition,[14]; [16],-26%
same,growth inhibition,[14]; [17],55%
same,growth inhibition,[14]; at 50.0 µM,7%
same,growth inhibition,[15]; at 1.2 µM,-1%
same,growth inhibition,[15]; at 3.7 µM,7%
same,growth inhibition,[15]; at 11.0 µM,9%
same,growth inhibition,[15]; at 33.0 µM,21%
same,growth inhibition,[15]; at 100.0 µM,51%
